# Experimental data taken from article PMC7862700, “An all-to-all approach to the identification of sequence-specific readers for epigenetic DNA modifications on cytosine”.
# Experiments:
# Assay in all cases: DAPPL (digital affinity profiling via proximity ligation, sequencing); 10 mM Tris-HCl pH 7.5, 50 mM NaCl, 1 mM DTT, 4% glycerol, room temperature, 30 min; GST-TFs on glutathione beads, 16-mer random dsDNA library, 0.1% formaldehyde crosslink after washing; high values mean tight binding
# FLI1 = target: T1, FLI1 (Homo sapiens, UniProt Q01543 1-452); details: protein: recombinant; tags: N-terminal GST; dsDNA, one strand shown
# T1 sequence: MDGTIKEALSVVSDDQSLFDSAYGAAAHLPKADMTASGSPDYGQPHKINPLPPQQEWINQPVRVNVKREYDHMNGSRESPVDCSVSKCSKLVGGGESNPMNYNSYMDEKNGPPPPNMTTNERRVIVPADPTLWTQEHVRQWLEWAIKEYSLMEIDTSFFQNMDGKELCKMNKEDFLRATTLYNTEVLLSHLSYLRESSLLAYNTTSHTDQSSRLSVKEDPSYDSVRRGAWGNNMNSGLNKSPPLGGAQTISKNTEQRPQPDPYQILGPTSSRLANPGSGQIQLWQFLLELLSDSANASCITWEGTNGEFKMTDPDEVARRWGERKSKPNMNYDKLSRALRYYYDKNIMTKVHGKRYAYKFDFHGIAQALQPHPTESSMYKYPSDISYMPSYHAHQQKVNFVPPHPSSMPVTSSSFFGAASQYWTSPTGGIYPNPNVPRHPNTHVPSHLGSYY
# In short: (§1)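 Human transcription factors carrying a GST fusion were produced in yeast, bound to glutathione beads, tagged with DNA barcodes and pooled together with a tag-only sample. Each pool was held with 200 nmole of a random double-stranded 16-mer DNA library in Tris/NaCl/DTT/glycerol buffer for 30 min at room temperature, then washed, crosslinked in 0.1% formaldehyde, proximity-ligated with BsaI/T4 ligase (1 h, 37 °C), PCR-amplified and sequenced on an Illumina NextSeq500. Binding signal is the read frequency of each hexamer for a given factor divided by its frequency in the tag-only sample.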
# ELK1 = target: T2, ELK1 (Homo sapiens, UniProt P19419 1-428); details: protein: recombinant; tags: N-terminal GST; dsDNA, one strand shown
# T2 sequence: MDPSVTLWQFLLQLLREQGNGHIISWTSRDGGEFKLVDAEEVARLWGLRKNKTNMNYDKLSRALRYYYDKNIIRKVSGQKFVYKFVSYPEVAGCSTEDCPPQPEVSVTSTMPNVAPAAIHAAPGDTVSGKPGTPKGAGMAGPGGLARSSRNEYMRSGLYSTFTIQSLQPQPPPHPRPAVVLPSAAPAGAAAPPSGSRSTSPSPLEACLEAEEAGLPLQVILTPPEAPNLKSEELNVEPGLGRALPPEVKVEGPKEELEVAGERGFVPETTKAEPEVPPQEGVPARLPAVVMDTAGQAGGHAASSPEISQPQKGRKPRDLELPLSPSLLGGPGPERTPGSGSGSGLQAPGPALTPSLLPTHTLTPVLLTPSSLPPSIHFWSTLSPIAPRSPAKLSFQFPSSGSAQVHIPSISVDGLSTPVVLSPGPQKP
# In short: as §1
# GABPA = target: T3, GABPA (Homo sapiens, UniProt Q06546 1-454); details: protein: recombinant; tags: N-terminal GST; dsDNA, one strand shown
# T3 sequence: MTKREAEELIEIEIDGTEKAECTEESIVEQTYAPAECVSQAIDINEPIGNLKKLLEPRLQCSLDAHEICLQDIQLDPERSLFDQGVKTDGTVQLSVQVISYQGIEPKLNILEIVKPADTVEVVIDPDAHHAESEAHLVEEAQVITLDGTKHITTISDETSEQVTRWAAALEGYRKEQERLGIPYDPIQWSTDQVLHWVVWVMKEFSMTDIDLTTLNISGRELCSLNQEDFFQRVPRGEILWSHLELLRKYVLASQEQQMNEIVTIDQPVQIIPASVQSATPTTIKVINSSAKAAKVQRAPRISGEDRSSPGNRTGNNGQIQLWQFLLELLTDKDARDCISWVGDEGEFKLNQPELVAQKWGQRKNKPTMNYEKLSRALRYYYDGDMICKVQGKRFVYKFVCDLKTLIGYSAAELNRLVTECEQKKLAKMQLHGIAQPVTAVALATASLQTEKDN
# In short: as §1
# ERG = target: T4, ERG (Homo sapiens, UniProt P11308 1-479); details: protein: recombinant; tags: N-terminal GST; dsDNA, one strand shown
# T4 sequence: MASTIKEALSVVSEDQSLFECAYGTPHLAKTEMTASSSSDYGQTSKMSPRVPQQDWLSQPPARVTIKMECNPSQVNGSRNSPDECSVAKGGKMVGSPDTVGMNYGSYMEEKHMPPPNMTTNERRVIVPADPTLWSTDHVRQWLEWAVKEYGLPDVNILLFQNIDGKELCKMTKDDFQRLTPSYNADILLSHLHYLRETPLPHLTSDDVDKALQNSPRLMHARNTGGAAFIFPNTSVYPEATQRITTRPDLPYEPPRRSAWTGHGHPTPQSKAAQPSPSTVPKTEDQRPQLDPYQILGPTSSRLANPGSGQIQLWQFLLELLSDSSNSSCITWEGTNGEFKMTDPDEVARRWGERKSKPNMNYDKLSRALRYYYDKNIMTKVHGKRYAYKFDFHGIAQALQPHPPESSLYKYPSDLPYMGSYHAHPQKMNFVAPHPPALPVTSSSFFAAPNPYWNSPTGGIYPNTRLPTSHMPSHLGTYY
# In short: as §1
# ELF1 = ELF1 (Homo sapiens, UniProt P32519 1-619); details: protein: recombinant; tags: N-terminal GST; dsDNA, one strand shown
# ELF1, sequence (P32519 whole entry): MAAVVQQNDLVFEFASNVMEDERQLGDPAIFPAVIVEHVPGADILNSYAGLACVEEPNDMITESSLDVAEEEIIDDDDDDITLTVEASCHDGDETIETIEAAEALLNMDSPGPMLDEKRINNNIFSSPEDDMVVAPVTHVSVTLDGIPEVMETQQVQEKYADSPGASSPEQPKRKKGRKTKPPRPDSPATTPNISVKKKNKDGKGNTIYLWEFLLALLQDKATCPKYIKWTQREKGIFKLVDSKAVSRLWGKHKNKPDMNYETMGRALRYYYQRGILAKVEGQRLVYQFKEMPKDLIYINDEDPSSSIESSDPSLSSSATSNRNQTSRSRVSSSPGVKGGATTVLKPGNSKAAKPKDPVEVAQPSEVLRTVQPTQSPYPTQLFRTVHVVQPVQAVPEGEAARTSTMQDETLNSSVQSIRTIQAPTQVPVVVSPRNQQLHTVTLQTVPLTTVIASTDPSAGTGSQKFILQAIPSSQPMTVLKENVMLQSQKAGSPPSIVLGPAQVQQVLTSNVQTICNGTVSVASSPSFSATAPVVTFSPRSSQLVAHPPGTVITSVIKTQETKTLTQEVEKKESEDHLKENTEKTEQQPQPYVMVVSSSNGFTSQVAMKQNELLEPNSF
# In short: as §1
# EHF = target: T5, EHF (Homo sapiens, UniProt Q9NZC4 1-300); details: protein: recombinant; tags: N-terminal GST; dsDNA, one strand shown
# T5 sequence: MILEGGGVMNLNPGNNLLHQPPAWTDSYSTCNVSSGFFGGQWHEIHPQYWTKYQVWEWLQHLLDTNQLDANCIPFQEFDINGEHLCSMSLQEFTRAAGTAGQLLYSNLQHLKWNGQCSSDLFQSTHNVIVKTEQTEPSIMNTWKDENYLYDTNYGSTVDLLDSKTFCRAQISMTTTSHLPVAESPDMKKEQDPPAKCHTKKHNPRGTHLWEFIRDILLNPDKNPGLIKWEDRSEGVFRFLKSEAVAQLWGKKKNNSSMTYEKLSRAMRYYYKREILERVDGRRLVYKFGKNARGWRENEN
# In short: as §1
# SPI1 = SPI1 (Homo sapiens, UniProt P17947 1-270); details: protein: recombinant; tags: N-terminal GST; dsDNA, one strand shown
# In short: as §1
# SPIB = SPIB (Homo sapiens, UniProt Q01892 1-262); details: protein: recombinant; tags: N-terminal GST; dsDNA, one strand shown
# SPIB, sequence (Q01892 whole entry): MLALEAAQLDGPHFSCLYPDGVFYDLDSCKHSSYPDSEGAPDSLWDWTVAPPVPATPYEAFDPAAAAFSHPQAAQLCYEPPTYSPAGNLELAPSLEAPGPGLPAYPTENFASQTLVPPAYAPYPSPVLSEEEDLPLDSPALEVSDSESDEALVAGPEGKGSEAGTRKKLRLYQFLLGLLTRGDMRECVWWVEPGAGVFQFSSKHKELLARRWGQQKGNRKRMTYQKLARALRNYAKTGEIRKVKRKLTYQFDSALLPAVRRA
# In short: as §1
# ELK3 = target: T6, ELK3 (Homo sapiens, UniProt P41970 1-407); details: protein: recombinant; tags: N-terminal GST; dsDNA, one strand shown
# T6 sequence: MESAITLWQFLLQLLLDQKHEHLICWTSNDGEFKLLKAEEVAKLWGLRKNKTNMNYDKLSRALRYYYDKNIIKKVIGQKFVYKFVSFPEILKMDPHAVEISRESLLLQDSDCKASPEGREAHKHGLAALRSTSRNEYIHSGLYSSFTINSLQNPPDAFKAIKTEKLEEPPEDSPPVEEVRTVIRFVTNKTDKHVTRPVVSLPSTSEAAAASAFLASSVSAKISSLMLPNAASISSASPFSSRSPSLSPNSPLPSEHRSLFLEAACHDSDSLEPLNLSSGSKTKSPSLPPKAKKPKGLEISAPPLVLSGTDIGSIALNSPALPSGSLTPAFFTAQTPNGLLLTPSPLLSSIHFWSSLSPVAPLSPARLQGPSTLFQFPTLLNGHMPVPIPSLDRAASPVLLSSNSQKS
# In short: as §1
# FEV = target: T7, FEV (Homo sapiens, UniProt Q99581 1-238); details: protein: recombinant; tags: N-terminal GST; dsDNA, one strand shown
# T7 sequence: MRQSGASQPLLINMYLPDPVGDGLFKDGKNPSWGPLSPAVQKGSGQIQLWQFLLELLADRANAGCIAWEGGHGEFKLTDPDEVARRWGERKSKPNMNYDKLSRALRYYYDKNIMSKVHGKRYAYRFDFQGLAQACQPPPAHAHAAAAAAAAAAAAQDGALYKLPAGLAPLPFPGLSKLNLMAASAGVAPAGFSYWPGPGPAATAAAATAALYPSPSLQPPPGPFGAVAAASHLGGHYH
# In short: as §1
# ETV5 = ETV5 (Homo sapiens, UniProt P41161 1-510); details: protein: recombinant; tags: N-terminal GST; dsDNA, one strand shown
# ETV5, sequence (P41161 whole entry): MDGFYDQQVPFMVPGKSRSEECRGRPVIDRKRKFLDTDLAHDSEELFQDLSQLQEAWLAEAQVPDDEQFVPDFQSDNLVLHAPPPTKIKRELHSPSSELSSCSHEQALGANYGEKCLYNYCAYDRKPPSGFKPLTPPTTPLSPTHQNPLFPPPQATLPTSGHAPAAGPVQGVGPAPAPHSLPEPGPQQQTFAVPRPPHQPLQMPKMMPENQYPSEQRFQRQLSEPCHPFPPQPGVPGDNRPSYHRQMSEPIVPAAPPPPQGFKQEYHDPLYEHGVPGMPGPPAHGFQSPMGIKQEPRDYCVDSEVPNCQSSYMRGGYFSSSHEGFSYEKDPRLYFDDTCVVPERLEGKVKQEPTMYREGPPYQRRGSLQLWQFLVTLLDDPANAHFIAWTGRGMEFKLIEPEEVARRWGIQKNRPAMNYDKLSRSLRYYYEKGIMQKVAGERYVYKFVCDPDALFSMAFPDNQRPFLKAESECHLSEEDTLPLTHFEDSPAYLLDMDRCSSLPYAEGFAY
# In short: as §1
# HSF1 = HSF1 (Homo sapiens, UniProt Q00613 1-529); details: protein: recombinant; tags: N-terminal GST; chain copies: 3; dsDNA, one strand shown
# HSF1, sequence (Q00613 whole entry): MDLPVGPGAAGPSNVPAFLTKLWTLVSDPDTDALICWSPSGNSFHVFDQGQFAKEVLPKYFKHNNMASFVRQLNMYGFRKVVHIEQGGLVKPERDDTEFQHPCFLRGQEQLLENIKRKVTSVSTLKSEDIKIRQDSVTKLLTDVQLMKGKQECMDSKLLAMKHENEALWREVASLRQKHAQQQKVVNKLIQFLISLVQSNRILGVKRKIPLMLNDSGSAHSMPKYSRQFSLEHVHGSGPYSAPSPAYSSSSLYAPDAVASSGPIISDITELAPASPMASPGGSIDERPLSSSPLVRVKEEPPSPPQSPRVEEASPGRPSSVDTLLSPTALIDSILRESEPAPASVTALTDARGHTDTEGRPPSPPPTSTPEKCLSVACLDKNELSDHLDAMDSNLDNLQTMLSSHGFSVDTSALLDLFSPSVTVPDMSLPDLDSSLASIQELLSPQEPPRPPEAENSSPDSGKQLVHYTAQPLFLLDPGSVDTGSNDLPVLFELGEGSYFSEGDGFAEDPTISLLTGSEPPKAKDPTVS
# In short: as §1
# SPIC = target: T8, SPIC (Homo sapiens, UniProt Q8N5J4 1-248); details: protein: recombinant; tags: N-terminal GST; dsDNA, one strand shown
# T8 sequence: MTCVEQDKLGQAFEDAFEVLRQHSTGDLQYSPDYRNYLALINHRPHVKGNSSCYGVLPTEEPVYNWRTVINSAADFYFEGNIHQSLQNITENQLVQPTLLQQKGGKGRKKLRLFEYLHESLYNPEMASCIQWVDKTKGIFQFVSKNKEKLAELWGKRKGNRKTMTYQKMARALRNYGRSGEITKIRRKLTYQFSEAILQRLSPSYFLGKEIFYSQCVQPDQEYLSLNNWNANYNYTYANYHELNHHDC
# In short: as §1
# ELF4 = ELF4 (Homo sapiens, UniProt Q99607 1-663); details: protein: recombinant; tags: N-terminal GST; dsDNA, one strand shown
# ELF4, sequence (Q99607 whole entry): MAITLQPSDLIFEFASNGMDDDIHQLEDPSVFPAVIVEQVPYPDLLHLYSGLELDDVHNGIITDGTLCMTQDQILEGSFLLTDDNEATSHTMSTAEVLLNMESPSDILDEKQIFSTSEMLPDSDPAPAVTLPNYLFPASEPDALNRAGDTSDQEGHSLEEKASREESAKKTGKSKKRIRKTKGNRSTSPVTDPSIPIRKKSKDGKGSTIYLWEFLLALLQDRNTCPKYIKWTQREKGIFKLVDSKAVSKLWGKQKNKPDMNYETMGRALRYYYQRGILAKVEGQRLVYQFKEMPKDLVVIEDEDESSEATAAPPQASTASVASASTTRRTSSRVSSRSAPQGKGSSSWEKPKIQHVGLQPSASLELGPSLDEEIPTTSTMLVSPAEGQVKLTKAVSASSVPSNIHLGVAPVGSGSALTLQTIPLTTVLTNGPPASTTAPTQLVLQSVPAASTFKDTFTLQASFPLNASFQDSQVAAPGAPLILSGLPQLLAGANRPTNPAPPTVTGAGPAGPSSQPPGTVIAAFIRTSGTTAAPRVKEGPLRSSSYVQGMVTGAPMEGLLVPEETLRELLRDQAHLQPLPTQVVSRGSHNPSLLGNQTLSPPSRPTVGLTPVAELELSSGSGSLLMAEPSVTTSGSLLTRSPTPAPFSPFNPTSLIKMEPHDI
# In short: as §1
# ELK4 = target: T9, ELK4 (Homo sapiens, UniProt P28324-2 1-405); details: protein: recombinant; tags: N-terminal GST; dsDNA, one strand shown
# T9 sequence: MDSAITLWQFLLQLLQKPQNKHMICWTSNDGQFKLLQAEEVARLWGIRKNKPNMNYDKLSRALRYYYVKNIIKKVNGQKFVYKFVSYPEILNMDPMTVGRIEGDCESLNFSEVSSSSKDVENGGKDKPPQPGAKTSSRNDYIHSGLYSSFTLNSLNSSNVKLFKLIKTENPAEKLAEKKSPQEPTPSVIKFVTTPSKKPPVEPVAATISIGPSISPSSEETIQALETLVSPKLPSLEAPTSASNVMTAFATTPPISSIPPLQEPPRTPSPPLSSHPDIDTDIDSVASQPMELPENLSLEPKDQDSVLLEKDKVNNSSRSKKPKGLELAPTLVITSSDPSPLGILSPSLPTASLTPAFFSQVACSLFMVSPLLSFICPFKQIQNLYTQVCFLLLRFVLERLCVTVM
# In short: as §1
# ETV2 = target: T10, ETV2 (Homo sapiens, UniProt O00321 1-342); details: protein: recombinant; tags: N-terminal GST; dsDNA, one strand shown
# T10 sequence: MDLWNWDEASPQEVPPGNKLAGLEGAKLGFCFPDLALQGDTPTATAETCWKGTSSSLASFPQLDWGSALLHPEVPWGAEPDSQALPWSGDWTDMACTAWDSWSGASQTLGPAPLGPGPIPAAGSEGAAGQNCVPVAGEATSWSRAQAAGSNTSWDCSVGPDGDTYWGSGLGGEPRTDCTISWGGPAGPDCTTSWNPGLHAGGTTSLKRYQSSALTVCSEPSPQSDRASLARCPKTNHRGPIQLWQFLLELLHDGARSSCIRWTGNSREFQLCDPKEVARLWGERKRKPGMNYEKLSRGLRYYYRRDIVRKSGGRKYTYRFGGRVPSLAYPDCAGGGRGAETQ
# In short: as §1
# ELF3 = target: T11, ELF3 (Homo sapiens, UniProt P78545 1-371); details: protein: recombinant; tags: N-terminal GST; dsDNA, one strand shown
# T11 sequence: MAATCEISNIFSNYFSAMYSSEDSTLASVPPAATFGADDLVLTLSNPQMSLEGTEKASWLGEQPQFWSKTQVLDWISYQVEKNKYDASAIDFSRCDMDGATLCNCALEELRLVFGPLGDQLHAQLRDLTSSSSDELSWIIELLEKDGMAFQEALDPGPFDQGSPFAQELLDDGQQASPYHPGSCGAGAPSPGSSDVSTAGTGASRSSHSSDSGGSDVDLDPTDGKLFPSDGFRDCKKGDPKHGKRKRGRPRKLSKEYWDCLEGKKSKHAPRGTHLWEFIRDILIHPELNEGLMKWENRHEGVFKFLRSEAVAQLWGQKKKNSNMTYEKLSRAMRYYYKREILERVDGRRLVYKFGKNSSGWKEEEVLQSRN
# In short: as §1
# CRX = CRX (Homo sapiens, UniProt O43186 1-299); details: protein: recombinant; tags: N-terminal GST; dsDNA, one strand shown
# CRX, sequence (O43186 whole entry): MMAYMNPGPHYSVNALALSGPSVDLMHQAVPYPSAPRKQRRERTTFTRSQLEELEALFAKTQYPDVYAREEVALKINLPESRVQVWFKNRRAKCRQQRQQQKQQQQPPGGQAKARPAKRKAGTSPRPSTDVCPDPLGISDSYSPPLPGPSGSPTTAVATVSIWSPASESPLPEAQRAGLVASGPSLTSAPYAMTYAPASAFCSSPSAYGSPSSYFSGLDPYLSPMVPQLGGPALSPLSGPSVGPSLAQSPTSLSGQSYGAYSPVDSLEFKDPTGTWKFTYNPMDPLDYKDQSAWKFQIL
# In short: as §1
# ETV1 = ETV1 (Homo sapiens, UniProt P50549 1-477); details: protein: recombinant; tags: N-terminal GST; dsDNA, one strand shown
# ETV1, sequence (P50549 whole entry): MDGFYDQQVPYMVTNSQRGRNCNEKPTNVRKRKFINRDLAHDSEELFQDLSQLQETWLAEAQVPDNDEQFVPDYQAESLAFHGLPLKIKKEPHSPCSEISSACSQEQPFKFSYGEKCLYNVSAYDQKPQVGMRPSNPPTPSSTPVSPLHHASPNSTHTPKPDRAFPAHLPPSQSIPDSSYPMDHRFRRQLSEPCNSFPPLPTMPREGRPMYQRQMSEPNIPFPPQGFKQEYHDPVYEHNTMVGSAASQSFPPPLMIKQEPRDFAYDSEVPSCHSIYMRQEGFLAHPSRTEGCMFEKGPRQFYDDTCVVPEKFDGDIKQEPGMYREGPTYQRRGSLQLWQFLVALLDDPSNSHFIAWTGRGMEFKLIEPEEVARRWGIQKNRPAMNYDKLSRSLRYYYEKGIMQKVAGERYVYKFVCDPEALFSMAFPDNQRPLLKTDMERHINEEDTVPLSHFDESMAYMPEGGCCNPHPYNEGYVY
# In short: as §1
sequence,measurement,setting,value
TCCATA,binding signal,FLI1,"1.33 fold enrichment (6-mer frequency, TF over GST control)"
same,binding signal,ELK1,"1.3 fold enrichment (6-mer frequency, TF over GST control)"
same,binding signal,GABPA,"1.18 fold enrichment (6-mer frequency, TF over GST control)"
same,binding signal,ERG,"1.25 fold enrichment (6-mer frequency, TF over GST control)"
same,binding signal,ELF1,"1.23 fold enrichment (6-mer frequency, TF over GST control)"
same,binding signal,EHF,"1.24 fold enrichment (6-mer frequency, TF over GST control)"
same,binding signal,SPI1,"1.18 fold enrichment (6-mer frequency, TF over GST control)"
same,binding signal,SPIB,"1.21 fold enrichment (6-mer frequency, TF over GST control)"
same,binding signal,ELK3,"1.35 fold enrichment (6-mer frequency, TF over GST control)"
same,binding signal,FEV,"1.21 fold enrichment (6-mer frequency, TF over GST control)"
same,binding signal,ETV5,"1.3 fold enrichment (6-mer frequency, TF over GST control)"
same,binding signal,HSF1,"1.44 fold enrichment (6-mer frequency, TF over GST control)"
same,binding signal,SPIC,"1.3 fold enrichment (6-mer frequency, TF over GST control)"
same,binding signal,ELF4,"1.2 fold enrichment (6-mer frequency, TF over GST control)"
same,binding signal,ELK4,"1.25 fold enrichment (6-mer frequency, TF over GST control)"
same,binding signal,ETV2,"1.19 fold enrichment (6-mer frequency, TF over GST control)"
same,binding signal,ELF3,"1.11 fold enrichment (6-mer frequency, TF over GST control)"
same,binding signal,CRX,"1.48 fold enrichment (6-mer frequency, TF over GST control)"
same,binding signal,ETV1,"1.32 fold enrichment (6-mer frequency, TF over GST control)"
